This is an account of results in PubChem BioAssay (EPA / NIEHS).

Results filed as inconclusive are left out. Active and inactive are the calls of the source. Rule for the calls, unless noted: active = hit-call score of the fitted dose curve at least 0.9, where 1 is the maximum; inactive = score below 0.9.

The AC50 is the concentration giving half of the maximal activity seen.

Test [1] is described as follows: ATG_TCF_b_cat_CIS: Attagene CIS-FACTORIAL HepG2 Assay for human T-Cell-Factor with beta-catenin (TCF/b-cat) (AID 2282965). The note with it: HepG2 TCF/beta-catenin cis-reporter transcription, actives raise or lower the signal. In outline: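 Endogenous transcription factor activity is captured through cis-promoter reporter constructs transiently introduced into human HepG2 liver cells. Induced reporter mRNA is measured after 24 h and fitted bidirectionally relative to DMSO.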

The nature of test [2]: ATG_TAL_CIS: Attagene CIS-FACTORIAL HepG2 Assay for human TAL Basal Promoter (AID 2282966).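 Note: background control endpoint measuring basal TAL promoter reporter mRNA not a specific factor.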 The note with it: HepG2 Attagene cis-factorial TAL promoter reporter; actives raise or lower the signal. Summed up:
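Fluorescence of labelled reporter cDNA fragments, resolved by capillary electrophoresis, gave the readout. Human HepG2 liver cells carried transiently transfected cis-element reporter units and were treated for 24 hours; activity was fitted bidirectionally against DMSO.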

A short description of test [3]: ATG_TGFb_CIS: Attagene CIS-FACTORIAL HepG2 Assay for human Transforming Growth Factor (TGF) (AID 2282967). The note with it: HepG2 Attagene CIS TGFb reporter, mRNA transcription; actives raise or lower the signal. In outline:
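Transcript-level reporter readout: HepG2 transfectants, 24 h exposure, RNA to cDNA, reporter-specific PCR, fluorescent primer extension, capillary sizing against ROX standards. Gain- or loss-of-signal relative to DMSO.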

Test [4] can be described thus: ATG_VDRE_CIS: Attagene CIS-FACTORIAL HepG2 Assay for human Vitamin D Receptor Element (VDRE) (AID 2282968). The note with it: HepG2 VDRE cis-reporter transcription, actives raise or lower the signal. Summed up:
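Reporter mRNA induction, quantified by capillary electrophoresis of fluorescently labelled RT-PCR products, was read 24 h after dosing HepG2 cells carrying transiently transfected cis-regulated reporter units; gain or loss relative to DMSO.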

Test [5] has as its target Estrogen receptor (Homo sapiens) (UniProt P03372). Kind of test: ATG_ERa_TRANS: Attagene TRANS-FACTORIAL HepG2 Assay for human Estrogen Receptor alpha (ERa) (AID 2282970; active = hit-call score of the fitted dose curve at least 0.9, where 1 is the maximum). The note with it: HepG2 Attagene TRANS ERa GAL4 reporter, mRNA. In outline: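 Human liver HepG2, transient transfection of multiple GAL4-UAS reporter units; TRANS format (exogenous NR-Gal4 chimera). 24 h dosing. Readout: reporter mRNA, RT-PCR, 6-FAM primer extension, HpaI digest, capillary electrophoresis. Positive direction vs DMSO.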

Test [6] addresses Steroid hormone receptor ERR1 (Homo sapiens) (UniProt P11474). Nature of the test: ATG_ERRa_TRANS: Attagene TRANS-FACTORIAL HepG2 Assay for human Estrogen-Related Receptor alpha (ERRa) (AID 2282971; active = hit-call score of the fitted dose curve at least 0.9, where 1 is the maximum). The note with it: HepG2 Attagene TRANS reporter, ERRa transactivation. In outline:
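Reporter transcript induction was quantified by RT-PCR and capillary electrophoresis of FAM-labelled, HpaI-cut products after 24 h treatment of HepG2 cells carrying transiently transfected GAL4-UAS reporter units and an exogenous ERRa-Gal4 fusion; activity scored as increase over DMSO.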

For test [7], the target named is X-box-binding protein 1 (Homo sapiens) (UniProt P17861). Nature of the test: ATG_Xbp1_CIS: Attagene CIS-FACTORIAL HepG2 Assay for human X-box Binding Protein 1 (XBP1) (AID 2282972). The note with it: HepG2 XBP1 cis-element reporter, Attagene multiplex; actives raise or lower the signal. Summed up:
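HepG2 cells transiently transfected with multiple cis-element reporter units report endogenous TF activity; 24 h exposure, then reporter mRNA measured by RT-PCR, 6-FAM labelling, HpaI digestion and capillary electrophoresis. Bidirectional fitting versus DMSO.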

The nature of test [8]: ATG_M_19_TRANS: Attagene TRANS-FACTORIAL HepG2 Assay for M19 Transcription Factor (Internal Marker) (AID 2282974; active = hit-call score of the fitted dose curve at least 0.9, where 1 is the maximum). The note with it: HepG2 Attagene TRANS-FACTORIAL M19 internal marker reporter. Summed up:
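Transfected HepG2 (GAL4-UAS MRTUs), 24 h compound, TriZol RNA, DNase-treated RT, reporter PCR, FAM label, HpaI digest, CE fluorescence; gain vs DMSO.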

A short description of test [9]: ATG_GAL4_TRANS: Attagene TRANS-FACTORIAL HepG2 Assay for GAL4 (Internal Marker) (AID 2282976; active = hit-call score of the fitted dose curve at least 0.9, where 1 is the maximum). The note with it: HepG2 Attagene TRANS GAL4 internal marker reporter. Summed up:
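First, HepG2 cells were transfected with reporter units under GAL4-UAS control. Next, they were treated with chemical for 24 h. Finally, RNA was reverse-transcribed, PCR-amplified, FAM-labelled and resolved by capillary electrophoresis, with induction scored against DMSO.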

Test [10] concerns the target Estrogen-related receptor gamma (Homo sapiens) (UniProt P62508). Kind of test: ATG_ERRg_TRANS: Attagene TRANS-FACTORIAL HepG2 Assay for human Estrogen-Related Receptor gamma (ERRg) (AID 2282977; active = hit-call score of the fitted dose curve at least 0.9, where 1 is the maximum;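 note: hits increase reporter signal over DMSO so potencies reflect activators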). The note with it: HepG2 Attagene TRANS reporter, ERRg transactivation. In outline:
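Transfect HepG2 with multiple GAL4-UAS reporter transcription units; dose chemicals 24 h; isolate RNA, reverse-transcribe with oligo(dT), PCR-amplify, label with 6-FAM, digest with HpaI; size fragments by capillary electrophoresis. DMSO serves as negative control.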

Test [11] concerns the target Glucocorticoid receptor (Homo sapiens) (UniProt P04150). Kind of test: ATG_GR_TRANS: Attagene TRANS-FACTORIAL HepG2 Assay for human Glucocorticoid Receptor (GR) (AID 2282978; active = hit-call score of the fitted dose curve at least 0.9, where 1 is the maximum;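 note: activators score as hits since higher reporter transcript over DMSO is fitted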). The note with it: HepG2 Attagene TRANS GR reporter, mRNA transcription. In outline:
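After 24 h incubation with test chemical, transfected HepG2 cells were lysed for RNA; reporter cDNA was amplified, FAM-labelled, HpaI-digested and sized on a capillary analyser. Signal gain relative to DMSO was scored.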

Test [12] concerns the target Bile acid receptor (Homo sapiens) (UniProt Q96RI1). Kind of test: ATG_FXR_TRANS: Attagene TRANS-FACTORIAL HepG2 Assay for Farnesoid X Receptor (FXR) (AID 2282979; active = hit-call score of the fitted dose curve at least 0.9, where 1 is the maximum;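 note: hits raise reporter mRNA above DMSO so AC50 marks FXR activation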). The note with it: HepG2 Attagene TRANS FXR-GAL4 reporter transcription. In outline: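 Transient transfection of HepG2 with multiplexed GAL4-UAS reporter units; exogenous FXR-GAL4 chimera. Dose 24 h → TriZol RNA → oligo(dT) RT → PCR, 6-FAM primer extension, HpaI cut → CE. Gain vs DMSO.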

Test [13] has as its target Oxysterols receptor LXR-alpha (Homo sapiens) (UniProt Q13133). Nature of the test: ATG_LXRa_TRANS: Attagene TRANS-FACTORIAL HepG2 Assay for human Liver X Receptor alpha (LXRa) (AID 2282980; active = hit-call score of the fitted dose curve at least 0.9, where 1 is the maximum). The note with it: HepG2 Attagene TRANS reporter, LXRa transactivation. In outline:
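Transfect HepG2 with GAL4-UAS multiplex reporter constructs (TRANS format, chimeric receptor-GAL4); treat 24 h; extract RNA, reverse-transcribe, PCR-amplify, FAM-label, HpaI-digest; resolve fragments by capillary electrophoresis. Upward response vs DMSO.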

Test [14] in a line: ATG_M_32_TRANS: Attagene TRANS-FACTORIAL HepG2 Assay for M32 Transcription Factor (Internal Marker) (AID 2282984; active = hit-call score of the fitted dose curve at least 0.9, where 1 is the maximum;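 note: transcript level of a background control reporter unit measured by RT-PCR and capillary electrophoresis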). The note with it: HepG2 Attagene TRANS M32 internal marker reporter. In outline:
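Measures reporter mRNA induction in human HepG2 liver cells after 24 h chemical treatment. Transcripts from transiently transfected GAL4-UAS reporter units are amplified, fluorescently labelled and sized by capillary electrophoresis; gain of signal relative to DMSO.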

Test [15] addresses Nuclear receptor subfamily 4 group A member 2 (Homo sapiens) (UniProt P43354). Nature of the test: ATG_NURR1_TRANS: Attagene TRANS-FACTORIAL HepG2 Assay for human Nuclear Receptor Related Protein 1 (NURR1) (AID 2282985; active = hit-call score of the fitted dose curve at least 0.9, where 1 is the maximum). The note with it: HepG2 Attagene TRANS reporter, mRNA readout. Summed up:
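Transient transfection of HepG2, human liver cells, with multiple GAL4-UAS reporter transcription units. Cells dosed 24 h, RNA isolated, reverse-transcribed, PCR-amplified, FAM-labelled, HpaI-digested, sized by capillary electrophoresis. DMSO served as negative control.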

The target of test [16] is Transcriptional activator Myb (Homo sapiens) (UniProt P10242). Kind of test: ATG_Myb_CIS: Attagene CIS-FACTORIAL HepG2 Assay for human Myeloblastosis (Myb) Proto-Oncogene Transcription Factor (AID 2282986). The note with it: HepG2 Attagene CIS-FACTORIAL Myb reporter transcription; actives raise or lower the signal. In outline: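 After 24 h of compound dosing, total RNA from transfected HepG2 cells is reverse-transcribed and the reporter sequences amplified, labeled and separated by capillary electrophoresis. Values come from bidirectional fitting against DMSO.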

In test [17] the target is Hepatocyte nuclear factor 4-alpha (Homo sapiens) (UniProt P41235). Nature of the test: ATG_HNF4a_TRANS: Attagene TRANS-FACTORIAL HepG2 Assay for human Hepatocyte Nuclear Factor 4 alpha (HNF4a) (AID 2282982; active = hit-call score of the fitted dose curve at least 0.9, where 1 is the maximum). The note with it: HepG2 HNF4a transactivation reporter, mRNA readout. In outline:
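Readout is fluorescent reporter-transcript fragments resolved by capillary electrophoresis after RT-PCR from HepG2 cells dosed for 24 h. Cells carried transfected GAL4-UAS reporter constructs measuring exogenous NR-GAL4 chimera activity; DMSO served as baseline.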

Test [18] deals with Oxysterols receptor LXR-beta (Homo sapiens) (UniProt P55055). Kind of test: ATG_LXRb_TRANS: Attagene TRANS-FACTORIAL HepG2 Assay for human Liver X Receptor beta (LXRb) (AID 2282981; active = hit-call score of the fitted dose curve at least 0.9, where 1 is the maximum). The note with it: HepG2 Attagene TRANS GAL4-LXRb reporter, mRNA. In outline: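 Transient transfection HepG2 (multiplexed RTUs, GAL4-UAS); NR-Gal4 chimera; 24 h exposure; RNA → RT-PCR → 6-FAM primer extension → HpaI → CE; increase vs DMSO.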

A short description of test [19]: ATG_M_06_TRANS: Attagene TRANS-FACTORIAL HepG2 Assay for M06 Transcription Factor (Internal Marker) (AID 2282983; active = hit-call score of the fitted dose curve at least 0.9, where 1 is the maximum;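 note: reporter transcript level by RT-PCR then capillary electrophoresis fluorescence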). The note with it: HepG2 Attagene TRANS M06 internal marker reporter. Summed up: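 Transfect HepG2 with MRTUs → dose compounds 24 h → isolate RNA, oligo(dT) RT → PCR with reporter primers → 6-FAM primer extension → HpaI digest → CE fragment analysis. Positive direction vs DMSO.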

Transcriptional activator Myb (Homo sapiens), sequence (P10242 whole entry, looked up): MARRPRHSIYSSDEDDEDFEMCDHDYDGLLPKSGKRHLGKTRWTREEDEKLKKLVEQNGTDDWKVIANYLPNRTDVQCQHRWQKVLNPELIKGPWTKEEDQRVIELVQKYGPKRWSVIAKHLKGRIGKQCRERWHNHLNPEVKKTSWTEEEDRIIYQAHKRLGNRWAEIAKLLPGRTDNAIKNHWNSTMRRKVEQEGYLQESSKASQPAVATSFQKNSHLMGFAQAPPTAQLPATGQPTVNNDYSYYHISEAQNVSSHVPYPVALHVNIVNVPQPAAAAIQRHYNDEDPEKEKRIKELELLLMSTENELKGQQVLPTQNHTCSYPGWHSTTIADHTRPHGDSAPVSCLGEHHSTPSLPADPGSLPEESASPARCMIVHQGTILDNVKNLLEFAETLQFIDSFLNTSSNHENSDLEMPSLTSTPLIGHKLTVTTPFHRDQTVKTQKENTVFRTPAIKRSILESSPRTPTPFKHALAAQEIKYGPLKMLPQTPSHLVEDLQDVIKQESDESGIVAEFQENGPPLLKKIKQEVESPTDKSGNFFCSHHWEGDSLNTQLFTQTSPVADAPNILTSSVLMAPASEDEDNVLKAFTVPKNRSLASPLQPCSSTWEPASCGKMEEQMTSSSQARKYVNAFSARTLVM
Estrogen receptor (Homo sapiens), sequence (P03372 whole entry, looked up, the tested form may be a part): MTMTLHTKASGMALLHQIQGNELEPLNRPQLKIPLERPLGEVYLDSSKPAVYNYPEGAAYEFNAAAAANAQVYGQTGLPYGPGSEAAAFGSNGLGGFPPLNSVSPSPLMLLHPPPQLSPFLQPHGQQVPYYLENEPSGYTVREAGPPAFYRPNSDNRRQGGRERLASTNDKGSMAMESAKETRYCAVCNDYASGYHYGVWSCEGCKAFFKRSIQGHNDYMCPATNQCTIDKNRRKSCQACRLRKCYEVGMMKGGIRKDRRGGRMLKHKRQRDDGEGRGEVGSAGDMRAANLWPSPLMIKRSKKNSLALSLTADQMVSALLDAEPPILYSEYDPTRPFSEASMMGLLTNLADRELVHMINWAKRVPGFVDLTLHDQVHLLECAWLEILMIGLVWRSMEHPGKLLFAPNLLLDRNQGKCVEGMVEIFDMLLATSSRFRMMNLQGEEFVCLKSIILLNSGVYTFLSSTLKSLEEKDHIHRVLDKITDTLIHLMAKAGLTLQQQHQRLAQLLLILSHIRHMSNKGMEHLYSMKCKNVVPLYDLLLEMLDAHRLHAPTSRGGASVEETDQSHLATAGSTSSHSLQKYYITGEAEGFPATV
Glucocorticoid receptor (Homo sapiens), sequence (P04150 whole entry, looked up): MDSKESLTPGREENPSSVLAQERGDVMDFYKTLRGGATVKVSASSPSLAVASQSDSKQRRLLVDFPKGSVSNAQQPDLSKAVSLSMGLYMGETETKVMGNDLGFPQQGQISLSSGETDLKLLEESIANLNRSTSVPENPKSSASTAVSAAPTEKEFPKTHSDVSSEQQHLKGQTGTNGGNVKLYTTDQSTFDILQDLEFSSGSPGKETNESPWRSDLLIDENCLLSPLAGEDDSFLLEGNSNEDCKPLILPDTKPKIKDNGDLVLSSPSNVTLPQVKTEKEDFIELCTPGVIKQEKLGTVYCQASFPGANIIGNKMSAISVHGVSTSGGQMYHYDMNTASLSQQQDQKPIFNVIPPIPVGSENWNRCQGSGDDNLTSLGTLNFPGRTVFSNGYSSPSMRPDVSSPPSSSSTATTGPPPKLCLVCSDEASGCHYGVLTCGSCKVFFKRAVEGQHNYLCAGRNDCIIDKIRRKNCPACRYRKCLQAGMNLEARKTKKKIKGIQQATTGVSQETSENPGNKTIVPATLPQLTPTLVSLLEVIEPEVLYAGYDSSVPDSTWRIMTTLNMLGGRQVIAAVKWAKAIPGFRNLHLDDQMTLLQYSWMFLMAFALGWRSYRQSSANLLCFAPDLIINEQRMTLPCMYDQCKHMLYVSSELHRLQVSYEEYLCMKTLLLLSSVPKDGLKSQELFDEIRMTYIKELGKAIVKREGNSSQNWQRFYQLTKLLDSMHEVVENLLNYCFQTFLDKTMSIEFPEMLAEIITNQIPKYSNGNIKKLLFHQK
Oxysterols receptor LXR-alpha (Homo sapiens), sequence (Q13133 whole entry, looked up, the tested form may be a part): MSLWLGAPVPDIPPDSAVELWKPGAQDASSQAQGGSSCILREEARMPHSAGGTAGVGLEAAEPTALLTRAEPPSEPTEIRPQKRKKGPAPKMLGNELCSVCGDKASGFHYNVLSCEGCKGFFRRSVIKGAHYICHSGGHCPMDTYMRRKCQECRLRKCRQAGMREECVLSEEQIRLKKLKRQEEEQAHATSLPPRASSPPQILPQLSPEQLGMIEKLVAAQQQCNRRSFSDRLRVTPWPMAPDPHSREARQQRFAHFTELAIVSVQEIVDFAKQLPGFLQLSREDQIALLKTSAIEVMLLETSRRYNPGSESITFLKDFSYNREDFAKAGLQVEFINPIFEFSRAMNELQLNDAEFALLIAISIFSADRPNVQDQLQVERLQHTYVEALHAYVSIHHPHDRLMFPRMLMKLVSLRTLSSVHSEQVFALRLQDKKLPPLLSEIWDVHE
X-box-binding protein 1 (Homo sapiens), sequence (P17861 whole entry, looked up): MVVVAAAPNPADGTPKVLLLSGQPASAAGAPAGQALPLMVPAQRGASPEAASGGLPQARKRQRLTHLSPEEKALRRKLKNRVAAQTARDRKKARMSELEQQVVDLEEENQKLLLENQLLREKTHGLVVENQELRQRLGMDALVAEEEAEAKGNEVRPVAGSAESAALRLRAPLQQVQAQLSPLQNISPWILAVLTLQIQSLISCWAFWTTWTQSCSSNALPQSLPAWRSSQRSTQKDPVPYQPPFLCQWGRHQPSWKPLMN
Nuclear receptor subfamily 4 group A member 2 (Homo sapiens), sequence (P43354 whole entry, looked up, the tested form may be a part): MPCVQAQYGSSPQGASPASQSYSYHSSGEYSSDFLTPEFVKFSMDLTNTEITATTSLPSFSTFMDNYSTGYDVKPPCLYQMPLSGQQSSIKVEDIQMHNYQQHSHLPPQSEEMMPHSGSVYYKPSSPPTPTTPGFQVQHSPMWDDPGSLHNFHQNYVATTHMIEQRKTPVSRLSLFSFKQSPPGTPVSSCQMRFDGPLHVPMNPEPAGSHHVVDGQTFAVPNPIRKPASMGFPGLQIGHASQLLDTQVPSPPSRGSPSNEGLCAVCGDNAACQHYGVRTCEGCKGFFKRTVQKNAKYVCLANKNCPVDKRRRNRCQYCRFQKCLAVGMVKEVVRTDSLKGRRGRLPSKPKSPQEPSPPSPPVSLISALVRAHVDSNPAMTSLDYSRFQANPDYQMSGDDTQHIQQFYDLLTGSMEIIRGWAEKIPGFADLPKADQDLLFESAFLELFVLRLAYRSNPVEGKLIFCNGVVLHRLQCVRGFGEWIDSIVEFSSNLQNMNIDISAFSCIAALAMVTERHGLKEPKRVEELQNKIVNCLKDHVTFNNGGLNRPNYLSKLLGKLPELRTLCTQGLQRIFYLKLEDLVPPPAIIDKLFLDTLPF
Oxysterols receptor LXR-beta (Homo sapiens), sequence (P55055 whole entry, looked up, the tested form may be a part): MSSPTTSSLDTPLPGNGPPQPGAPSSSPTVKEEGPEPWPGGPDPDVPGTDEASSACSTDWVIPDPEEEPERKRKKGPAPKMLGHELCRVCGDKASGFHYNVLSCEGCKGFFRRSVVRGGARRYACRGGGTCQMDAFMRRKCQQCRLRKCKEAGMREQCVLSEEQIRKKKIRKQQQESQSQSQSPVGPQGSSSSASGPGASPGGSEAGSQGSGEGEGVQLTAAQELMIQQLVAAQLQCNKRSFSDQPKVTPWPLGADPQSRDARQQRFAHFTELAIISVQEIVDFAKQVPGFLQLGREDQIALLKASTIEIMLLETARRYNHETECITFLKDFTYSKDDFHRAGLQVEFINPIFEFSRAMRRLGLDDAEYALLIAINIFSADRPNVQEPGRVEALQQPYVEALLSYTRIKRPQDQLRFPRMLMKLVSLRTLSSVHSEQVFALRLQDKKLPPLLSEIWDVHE
Steroid hormone receptor ERR1 (Homo sapiens), sequence (P11474 whole entry, looked up, the tested form may be a part): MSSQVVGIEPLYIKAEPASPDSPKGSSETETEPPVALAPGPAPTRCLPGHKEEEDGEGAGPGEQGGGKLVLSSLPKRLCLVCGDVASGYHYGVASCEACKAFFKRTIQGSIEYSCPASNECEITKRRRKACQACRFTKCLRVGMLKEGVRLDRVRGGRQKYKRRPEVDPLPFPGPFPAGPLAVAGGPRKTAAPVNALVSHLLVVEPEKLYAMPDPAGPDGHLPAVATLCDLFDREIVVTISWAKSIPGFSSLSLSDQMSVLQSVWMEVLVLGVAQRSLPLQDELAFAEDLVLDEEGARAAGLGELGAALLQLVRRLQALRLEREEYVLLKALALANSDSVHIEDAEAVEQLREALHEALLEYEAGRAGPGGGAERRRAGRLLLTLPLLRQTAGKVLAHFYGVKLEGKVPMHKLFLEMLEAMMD
Estrogen-related receptor gamma (Homo sapiens), sequence (P62508 whole entry, looked up, the tested form may be a part): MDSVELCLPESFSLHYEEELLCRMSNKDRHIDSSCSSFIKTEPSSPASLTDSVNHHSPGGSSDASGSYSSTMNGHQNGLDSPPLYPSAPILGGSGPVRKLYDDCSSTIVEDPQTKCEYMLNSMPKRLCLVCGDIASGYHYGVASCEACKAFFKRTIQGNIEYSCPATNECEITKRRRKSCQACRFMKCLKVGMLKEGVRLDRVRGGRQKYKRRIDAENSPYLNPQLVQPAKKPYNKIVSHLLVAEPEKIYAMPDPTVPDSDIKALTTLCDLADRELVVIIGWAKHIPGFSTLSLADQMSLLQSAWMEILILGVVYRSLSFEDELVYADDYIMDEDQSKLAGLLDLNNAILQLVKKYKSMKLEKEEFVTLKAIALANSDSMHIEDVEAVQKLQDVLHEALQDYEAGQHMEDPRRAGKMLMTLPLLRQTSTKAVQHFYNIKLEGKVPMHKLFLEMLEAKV

As for `NC(=O)Cn1c(=O)cc(CCN2CCN(c3nccc4sccc34)CC2)c2ccc(F)cc21`, the concentration at half-maximal activity (AC50) in test [1] was 30.9 µM (active). Moreover, the call in [2], in test [3], in test [4], in test [5], in [6] and in test [7] was inactive. The molecule was called inactive in [8], in [9], in test [10], in test [11], in test [12] and in test [13]. The outcome in test [14], in [15] and in test [16] was inactive.
`Cc1cccc(Nc2cc(Cl)nc(SCC(=O)O)n2)c1C`: the call in test [1], in [2], in test [3], in test [4], in test [5] and in test [7] was inactive. In addition, the outcome in [9], in test [11] and in [16] was inactive.
Consider `c1cc(-c2ccncc2)ccn1`, for which the molecule was called inactive in [1], in test [2], in test [3], in [4], in test [5] and in test [7]. Besides, the call in test [8], in test [9], in test [13], in [17], in test [15] and in test [16] was inactive.
On to `CC(C)c1ccc(C(=O)N=C(N)N)cc1S(C)(=O)=O`, for which the result in [1], in test [2], in [3], in test [4], in [7] and in [11] was inactive. For the same molecule, the call in [18], in [19], in test [14] and in test [16] was inactive. In [5], the AC50 is 68.6 µM (active).
For the molecule `CN1CCCC1=O`, the molecule was classed as inactive in [1], in test [2], in test [3], in test [4], in [5] and in [7]. Further, the molecule was classed as inactive in test [13], in [18], in test [15] and in [16].
